RORg inh = inhibitors of mouse ROR gamma transcriptional activity; P51450; Drosophila S2 Gal4-RORgamma UAS-luciferase reporter, 20 h; Potency, µM (top dose mostly 53.6 µM), without a hit: top-dose activity change, negative = inhibition, hits mostly inhibitors; hit rate 5.4% among 310,000; AID 2551; also: potency is read from the fitted curve at half-maximal effect; nearly all actives have a fitted effect of over 60% in size
Target sequence (P51450 whole entry, looked up, the tested form may be a part): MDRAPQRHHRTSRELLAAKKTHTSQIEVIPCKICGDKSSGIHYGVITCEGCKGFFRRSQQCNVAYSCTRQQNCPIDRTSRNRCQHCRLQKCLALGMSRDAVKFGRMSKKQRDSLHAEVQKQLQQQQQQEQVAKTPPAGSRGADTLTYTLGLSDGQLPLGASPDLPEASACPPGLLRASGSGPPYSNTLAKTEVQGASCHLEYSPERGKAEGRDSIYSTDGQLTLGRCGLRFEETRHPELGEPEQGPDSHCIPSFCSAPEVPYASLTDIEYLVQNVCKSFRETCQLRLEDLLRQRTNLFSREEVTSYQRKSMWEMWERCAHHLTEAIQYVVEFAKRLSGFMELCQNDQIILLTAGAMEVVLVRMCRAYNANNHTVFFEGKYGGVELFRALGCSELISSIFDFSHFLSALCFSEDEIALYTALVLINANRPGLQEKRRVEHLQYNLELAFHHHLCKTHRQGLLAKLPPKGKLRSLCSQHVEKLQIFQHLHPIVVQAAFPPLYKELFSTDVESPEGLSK
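Compounds are pin-transferred onto Drosophila Schneider cells expressing a copper-inducible Gal4–ROR gamma transactivation domain fusion. After 1 hr, copper sulfate is added to 700 uM final; luciferase is read 20 hr later.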
TDP1 cell noCPT = qHTS for Inhibitors of human tyrosyl-DNA phosphodiesterase 1 (TDP1): qHTS in cells in absence of CPT; Potency, µM (series often up to 46.2 µM), without a hit: at the highest dose activity change, negative = growth inhibition, actives largely listed as inhibitors; DT40 Tdp1-/- hTDP1 cells, no CPT, ATP luminescence, 48 h; hit rate 15% among 420,000; also: potency is read from the fitted curve at half-maximal effect; nearly all actives have a fitted effect of over 55% in size
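Luminescent ATP content (CellTiter-Glo) served as the growth readout. Knockout chicken DT40 cells expressing human TDP1 were exposed to compounds without camptothecin for a minimum 48 hr at 37 °C.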
IL1B secr inh = inflammasome signaling inhibition, IL-1 beta readout; THP-1 LPS/ATP IL-1B secretion, AlphaLISA, 16 h; stronger effect = lower value; activity change, % at 57.5 µM; hit rate 4.7% among 360,000; AID 743279; in the data active = activity change below about -50%; inconclusive = mostly about -30% to -49%
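THP-1 cells pretreated 1 hr with compounds (up to 57.5 uM final), then stimulated with LPS (250 ng/mL final) plus ATP (1.25 mM final); secreted IL-1B measured by AlphaLISA after 16 hr, decreased signal indicating inhibition.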
LDHA inh = LDHA (human) enzyme inhibition | P00338 | purified LDHA, NADH/diaphorase-resazurin fluorescence; stronger effect = lower value | activity change, % (values are at about 110 or 230 µM) | hit rate 0.15% among 480,000 | AID 1347041; in the data active = activity change below about -30%; inconclusive = mostly about -25% to -30%;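 also: plate controls were DMSO wells for no effect and wells without enzyme for full effect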
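Enzyme activity of human lactate dehydrogenase 5 (2 nM; 0.06 mM NADH, 0.2 mM pyruvate, 5 min, RT) is measured via a resazurin/diaphorase fluorescence readout of residual NADH.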
DT40 TDP1 CPT = DT40-hTDP1 cell growth loss with CPT; chicken DT40 Tdp1-/-;hTDP1 cells + 20 nM CPT, ATP luminescence, 48 h; hit rate 12% among 420,000; AID 686979; Potency, µM (top dose mostly 46.2 µM), inactives show at the top dose activity change, negative = growth inhibition, usual class: inhibitors; also: potency is read from the fitted curve at half-maximal effect; nearly all actives have a fitted effect of over 55% in size
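Chicken DT40 Tdp1-/- cells complemented with human TDP1, 400 cells/well, exposed to compounds plus 20 nM camptothecin for at least 48 h at 37 C; viability read as ATP content by CellTiter-Glo luminescence.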
VP16 counter = Gal4-VP16 reporter inhibition counter-screen; Drosophila S2 Gal4-VP16 UAS-luciferase, luminescence, 20 h; Potency, µM (titrated, usually from 53.6 µM), inactives show top-dose activity, negative = inhibition, usual class: inhibitors; hit rate 3.5% among 310,000;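 also: Gal4-VP16 expression switched on by copper sulfate through the metallothionein promoter; potency is read from the fitted curve at half-maximal effect; nearly all actives have a fitted effect of over 50% in size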
An asterisk follows results filed as active; ? = inconclusive; · = no result given; [ ] = remark or other dose. Rows were chosen to be rich in hits. Some 18% of all compounds tested hit in one or more screens of this group. Unless noted, calls follow the shape of the dose curve; as a rule, active = well fitted curve in the direction sought with a large enough effect; inconclusive = small, poorly fitted or top-dose-only effect, or another doubt; inactive = no such curve, though single readings can be large; an effect the other way counts as inactive or inconclusive. Unless noted, % is scaled to controls: 0 for no effect and ±100 for the full control effect.

SMILES	RORg inh	TDP1 cell noCPT	IL1B secr inh	LDHA inh	DT40 TDP1 CPT	VP16 counter
Cc1ccc(Nc2ccc(N3CCN(C(=O)c4ccc([N+](=O)[O-])cc4)CC3)nn2)cc1	·	23µM*	·	3	?	·
O=C1C2C3C=CC(C3)C2C(=O)N1c1ccc(Cc2ccncc2)cc1 (stereo not drawn)	-25%	13µM*	17	2	?	22µM*
Cc1ccc(C)c(NC(=O)c2ccc3c(c2)CCC3)c1	·	·	·	4	·	·
Cn1c(=O)c2c(nc(CN(Cc3ccccc3)Cc3ccccc3)n2CC(N)=O)n(C)c1=O	·	·	·	-1	·	·
COc1ccccc1-c1c(C)c(C)nc(N)c1C#N	-20%	-8%	8	4	3%	-7%
COc1ccc(CCNC(=O)Cc2c(C)nn(C)c2C)cc1OC	·	·	·	1	·	·
CN1OC[C@@H]2CN(S(=O)(=O)c3cccc(C(F)(F)F)c3)[C@H](c3ccc(-c4cccnc4)cc3)C[C@@H]21	·	21µM*	22	-16	29µM*	·
CCOc1ccc2nc(CN3CCN(Cc4ccsc4)C(CCO)C3)ccc2c1 (stereo not drawn)	-19%	18µM*	-6	2	?	2%
Cc1ccc(C)c(NC(=O)COC(=O)c2nc(-c3ccccc3)oc2C)c1	·	·	·	-11	·	·
COc1ccc(CNCC(O)(c2ccc(Cl)cc2)c2ccc(Cl)cc2)cc1	-111%	18µM*	-16	3	15µM*	?
O=C(COC(=O)c1cc([N+](=O)[O-])ccc1N1CCCC1)Nc1ccccc1OC(F)F	·	16µM*	-4	-3	?	·
Cc1nc(NCCN(C)C)c(C#N)c2c1CCCC2	·	·	·	-1	·	·
CCn1c(SC)nc2cc(S(=O)(=O)N3CCCCC3)ccc21	·	-25%	-12	2	1.6µM*	·
Cc1cccc2sc(NC(=O)C3CCN(S(=O)(=O)c4cc([N+](=O)[O-])ccc4Cl)CC3)nc12	?	16µM*	-76*	8	18µM*	?
COc1ccc(CC(=O)Nc2ccc(S(=O)(=O)N3CCC(C)CC3)cc2)c(OC)c1	·	8.2µM*	-10	1	?	·
Cc1ccc(C2c3[nH]c4ccccc4c3C[C@H]3C(=O)N(c4ccccc4C(=O)NCCN4CCOCC4)C(=O)N23)cc1 (stereo partly drawn)	6%	-91%	-13	-1	-91%	-21%
Cc1ccc(C2CC(=O)Nc3cc4c(cc32)OCCO4)s1 (stereo not drawn)	-17%	?	13	1	?	3%
Cc1ccccc1C(=O)Nc1nc(-c2ccc(Cl)s2)cs1	·	·	·	5	·	·
O=[N+]([O-])c1ccc(C[n+]2cc(-c3ccc(Cl)c(Cl)c3)n3c2CCCCC3)cc1	0.25µM*	5.8µM*	-25	0	?	-15%
O=C(Nc1ccc(F)c(Cl)c1)C1CCCN(c2ncnc3nc[nH]c23)C1 (stereo not drawn)	·	·	·	-8	·	·
CC1(C)CC(NC(=O)c2cc3cc(Br)ccc3oc2=O)CC(C)(C)N1	·	·	·	-16	·	·
CCCN(C(=O)c1cc2c(s1)-c1c(C)cccc1OC2)c1ccc(OCC)cc1	·	5.2µM*	·	1	5.2µM*	·
O=C(Nc1cccc(F)c1)N1CC=C(c2ccc(Cl)cc2)CC1	6%	?	?	-1	?	0%
CC(=O)n1cc(N(C(=O)CCl)c2ccc(Cl)cc2)c2ccccc21	?	1.3µM*	0	3	1.5µM*	?
Oc1[nH]c(N=C2N=c3ccccc3=N2)c2ccccc12	0.5µM*	0.92µM*	-98*	-4	0.58µM*	2.5µM*
SMILES	RORg inh	TDP1 cell noCPT	IL1B secr inh	LDHA inh	DT40 TDP1 CPT	VP16 counter
N#Cc1cccc(NC(=O)N2CCC(c3nc4c(nnn4Cc4cccc(Cl)c4)c(=O)[nH]3)CC2)c1	25%	-3%	-63*	-2	0%	-2%
O=C(NCCc1ccco1)C(=O)NCC1CCCN1S(=O)(=O)c1ccccc1 (stereo not drawn)	·	4.1µM*	-5	-8	12µM*	·
Cc1cc(C)nc(NNC(=O)CCNC(=O)c2ccccc2C)n1	·	·	·	6	·	·
CC(C)CNc1nc(-c2ccc3c(c2)CC(C)N3S(C)(=O)=O)cs1 (stereo not drawn)	·	·	·	-2	·	·
Cc1scc(C(=O)N/N=C/c2ccc([N+](=O)[O-])o2)c1C	4µM*	·	·	·	·	7.1µM*
CCOC(=O)c1cccc(Nc2cc(-c3ccccc3)ncn2)c1	·	15µM*	·	0	15µM*	·
O=c1[nH]cc(N=Cc2cc([N+](=O)[O-])ccc2O)c(=O)[nH]1	-23%	·	·	·	·	-1%
COc1ccc(CCNC(=O)c2cc(=O)c3cc(C)c(C)cc3o2)cc1OC	·	7.3µM*	·	-17	-30%	·
CCc1nc2nc(C)cc(Nc3ccc(Br)cc3F)n2n1	·	?	·	3	16µM*	·
COc1cc(/C=N/O)cc(Br)c1OC(C)=O	·	·	·	-21	·	·
CCCOc1cc(C)c(Cl)cc1S(=O)(=O)N1CCCCC1C (stereo not drawn)	·	·	·	5	·	·
Cc1cccc(CSc2cn(CC(=O)N3CCCCC3)c3ccccc23)c1	·	21µM*	·	1	?	·
Cc1cccc(NC(=O)c2nc[nH]c2C(=O)NCCCNC(=O)c2[nH]cnc2C(=O)Nc2cccc(C)c2)c1	·	?	-1	-1	-2%	·
Cc1ccc(C(=O)OCC(=O)NCc2ccc3c(c2)OCO3)cc1F	·	·	·	0	·	·
COc1ccc(CCn2c(C)ccc2C)cc1OC	?	·	·	·	·	0%
CC(=O)c1cccc(NC(=O)CCc2c(C)c3ccc(O)cc3oc2=O)c1	·	·	·	-11	·	·
Cc1ccc(C)c(NC2=C(Cl)C(=O)OC2OC(=O)c2ccco2)c1 (stereo not drawn)	11µM*	23µM*	-90*	3	23µM*	?
CCOCCC(=O)Nc1ccc2c(c1)c(=O)n(C)n2C/C=C/c1ccccc1	·	3.3µM*	72	-10	4.6µM*	·
CC(C)(C)c1ccc(-c2noc(CCC(=O)Nc3cccnc3)n2)cc1	0.063µM*	?	-15	1	?	?
COc1cc(CNC(C)c2ccccc2)cc(Br)c1OCc1ccc(F)cc1 (stereo not drawn)	17%[1.91 µM]	?	-94*	0	?	?
CC(=O)NC(NC(C)=O)C(Cl)Cl	·	·	·	8	·	·
CC(=O)N1CCC(NC(=O)CSc2ncc(-c3ccccc3)o2)CC1	·	·	·	6	·	·
Cc1ccc(-c2nc3ccccn3c2Nc2ccc3c(c2)OCO3)o1	·	?	·	6	?	·
CC1(C)CC(NC(=O)CCc2ncc(-c3ccccc3)o2)CC(C)(C)N1	·	·	·	1	·	·
